Our source for the PBM binding z-score values is the supplement of paper PMC6555819.

The subject of the test is VDR:RXRa (NR concentration 270 nM, RXRa partner concentration 90 nM). In words: PBM binding z-score (relative to random genomic background probes); higher = stronger binding; sequences stand for … in GC…GCGATTGACAGCGTAGAATGAAGG
The procedure: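 Protein-binding microarray (Agilent 4x180K custom design, double-stranded 60-nt probes: 5' GC cap, 34-nt variable region, 24-nt constant primer region; full probe sequence given). Purified or IVT nuclear receptor:RXRα heterodimers (3:1 NR:RXRα, mostly 270:90 nM) or homodimers were incubated for 1 h in PBS with 2% milk and no ligand, then detected with Alexa488 antibodies. Fluorescence from o1-orientation probes (~5 replicates averaged) was converted to z-scores against 500 random hg19 background probes. Variable regions are seed direct-repeat (DR0–DR5) sites, all their single-nucleotide variants and half-site ablations.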
TAGCCAAGGTCATGCGGGCCAGTATAGTGTCGGC returned a PBM binding z-score of 5.15.
Sequence ATATGTAGGTTAAGGGTCATACAGGTTGGTTCGC gave a PBM binding z-score of 5.42.
The value for GCGACTGGGGCATCAACAGGTTACCATAACTTAA was 0.0297.
The result for CCTGCTAGCTCAATGGTCAGCTAAAGCAGCTCGC reads -0.686.
The value for AGAACGAGGGCACGCTGAGTTGATAACAGAGTAG was 2.06.
On to TCTTGTAGATCAATAGAGGTTAAGATAGTGCGCT, for which the PBM binding z-score amounted to 1.65.
The result for TGAATGAGGTTACAAGATCAGGGAACGTTGCAAA reads 0.984.
The value for GGAACGAGTGCAAAGTTGATAGCATCTGTCGACG was 1.49; that for CCTTACGGCTCACTCCAGGTTATAGCATCGGAGT was 0.016.
The result for CCGAATGGGGCAGAAAGGTTACCATACCATCCGG reads 1.33; that for TCTTGTAGATCAAGCAGGTTAAGTAAGCCTGAGT, 0.507.
Sequence ATCTCTAGGTAACCAAGATCAGTGAATGCCGAAC gave a PBM binding z-score of 0.294.
The result for CCTATTAGTTGACCATAAGGGCGACCGAAGCTCG reads 0.426; that for CCAGCCAGGTGAGAAGGTAACTCAGCCTCGATTA, -0.314; that for AGAACGAGGGCAATGAGCTGATAGCACGGGTGGC, -0.0572.
The value for ATTAGTTGGTCAGCTGAGGTCACACACAATTCGG was 4.76; that for CCTGCTAGGTCAATGGTCAGTTAAAGCAGCTCGC was 0.89.
The result for TCTATAAGTTGATTAGGGCAACCGAAACAGCGGA reads 0.463; that for AGTCAAAGTTCGCTAGGTAACGTAAGATTCAGCT, 0.489.
In the case of GCGACTGGGGCATCAGAAGGTTACCATAACTTAA, the PBM binding z-score is 0.169.
Regarding TCGAGTAGGTTACCAATGGGGCATACAGCTTTCT, the PBM binding z-score was found to be 0.221.
The result for ATCTCTAGGTCAAGTTCAGTGAAAGATCGATAGA reads 3.65; that for ATACCAAGATGATCGTGAGGTCGTTGATACTAAC, 1.78.
The result for AGAACCAGGGCACGCTGAGTTGATAGCAGAGTAG reads 0.532; that for ACAACGAGGGCAATGAGTTGATAGCACGGGTGGC, 5.13.
The result for ATCGCTAGGTAAAGTTCAGTGAAAGATCGATAGA reads 0.735; that for TGAATGAGTTTAAAGATCAGGGAACGTGGCGTCG, 1.09; that for TCTCGGAGGACACGCAGGTCAGAGCTTTCCAGAG, 1.58.
CCTTACGGGTCACGAGGTTATAGCGCGACGAGCG had a PBM binding z-score of 4.99.
The result for GATACAGGGTCAAGTCCAGAGTACGCGTATTGAT reads 4.66; that for CCTAGTTGGTCAGGAGTTCACACACCGGATATGA, 3.54.
Turning to ACAGATAGGTGATGAAGGTAACTCAGGCTATCAT, the PBM binding z-score is 0.219.
The value for CCGACTGGGGCAAGGTTACGATAACGCACAGCCA was 0.0294; that for GCTTGTAGATCAAGGTTAAGAACGACTAAGCTAA was 0.288; that for CGAACGAGGGCATGAGTTGATAACAAATGCCGAT was 1.04.
Take ATATGTAGGTTATCGGGTCATTCAGTTTGCGCAT: the PBM binding z-score is 5.
The result for ATATGTAGGTTACATCCGGCTCATTCAGGCTATG reads 0.412; that for CAAGCTAGGTCACAGAGGTCAAAGTCCGTGCGTA, 8.14.
The value for CGTCCAAGGTCAGCAGGTCAGTTAAAGCGACGTG was 4.23.
The result for TGAATTAGGTTAAAGATCAGGGAACGTGGCGTCG reads 0.374.
